Records with an inconclusive call do not appear. Active and inactive are the calls of the source. The calls were made as follows: active = hit-call score of the fitted dose curve at least 0.9, where 1 is the maximum; inconclusive = response in the unintended direction; inactive = score below 0.9.
read-out: organic anion transporter (SLCO1B1), SLCO1B1 (gene 10599); experiment: CLD_SLCO1B1_6hr: CellzDirect (CLD) Gene Expression Assay for organic anion transporter (SLCO1B1) at 6 hours (AID 2283668);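 also: active means mRNA induction above DMSO baseline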
Experimental: CLD_6hr is a cell-based, multiplexed-readout assay that uses hepatocyte, a human liver primary cell, with measurements taken at 6 hours after chemical dosing in a 96-well plate.CLD_SLCO1B1_6hr is one of 16 assay component(s) measured or calculated from the CLD_6hr assay. It is designed to make measurements of mRNA induction, a form of inducible reporter, as detected with chemiluminescence signals by Quantitative Nuclease Protection Assay (qNPA) technology.Data from the assay component CLD_SLCO1B1_6hr was analyzed at the endpoint, CLD_SLCO1B1_6hr, in the positive analysis fitting direction relative to DMSO as the negative control and baseline of activity. Using a type of inducible reporter, gain-of-signal activity can be used to understand changes in the reporter gene as they relate to the gene SLCO1B1. Furthermore, this assay endpoint can be referred to as a primary readout. To generalize the intended target to other relatable targets, this assay endpoint is annotated to the transporter intended target family, where subfamily is organic anion transporter.
Human hepatocyte cultures were treated daily for two consecutive days with fresh dosing solutions containing appropriate concentrations of the 320 ToxCast chemicals (chemical identities were blinded to CellzDirect and other ToxCast collaborators), vehicle control (0.2% DMSO), and positive control inducers as summarized in Table 1. Due to the large number of treatment groups and chemicals examined, the ToxCast chemicals were divided into two groups (spanning two independent cultures of hepatocytes from separate donor preparations (Hu778: ToxCast plates 1 and 2; Hu776: ToxCast plates 3 and 4). Each preparation of human hepatocyte cultures was treated with respective vehicle control, medium only control, set of six positive controls/reference chemicals for the five hepatic receptor pathways, and a subset of eight of the ToxCast chemicals (indoxacarb, pyrithiobac-sodium, norflurazon, cyhalofop-butyl, methomyl, thiram, acetochlor, and propiconazole). These replicate data, coupled with internal replicates designed within the blinded ToxCast chemical library, provided additional data to evaluate interindividual differences between hepatocyte preparations and their potential impact on chemical profiles.Cell morphology and integrity were evaluated using phase-contrast microscopy as an indicator of hepatocyte cell health (Tyson & Green, 1987). Cultures for each treatment group (i.e., media, vehicle [0.2% DMSO], positive control inducers [multiple concentrations], and the ToxCast chemicals [multiple concentrations]) were observed and cell morphology was assessed relative to vehicle control cultures at each harvest time point (0, 6, 24, or 48 h). […] Images were evaluated at the conclusion of the study to assess changes in cell integrity and account for the effects of chemical exposure on uncharacteristic changes in concentration-dependent gene expression profiles. The results from these determinations of apparent cytotoxicity were annotated (yes/no) alongside the corresponding qNPA data for reference.At the conclusion of each treatment period, hepatocyte cultures (96-well) were washed with 1 volume of HBSS, lysed by addition of 25 ul ArrayPlate lysis buffer (HTG, Tucson, AZ), and 70 ul/well of Denaturation Oil, denatured by incubation at 95C for 10 min, and frozen at approximately -70C until analysis by nuclease protection assay (qNPA) (Roberts et al., 2007). For qNPA analysis, cell lysates were thawed at 50C for approximately 30 min, qNPA probes were added, and samples were incubated at 95C for 10 min to begin the detection process by denaturing the target RNA, dissociating the duplexes and secondary structure hybridization. At the conclusion of the hybridization period, S1 nuclease reagent was added to each sample to digest all nonprotected nucleotides at 50C for 60-90 min. […]

Row | SMILES | outcome
1 | COC(=O)c1ccc(I)cc1S(=O)(=O)NC(=O)Nc1nc(C)nc(OC)n1 | inactive
2 | CC1(C)C(C=C(Cl)Cl)C1C(=O)OCc1cccc(Oc2ccccc2)c1 (stereo unspecified) | inactive
3 | COc1c(Cl)ccc(Cl)c1C(=O)O | inactive
4 | CCN(CC)C(=O)c1cccc(C)c1 | inactive
5 | OB(O)O | inactive
6 | COC(=O)c1ccc(CNS(C)(=O)=O)cc1S(=O)(=O)NC(=O)Nc1nc(OC)cc(OC)n1 | inactive
7 | COC(=O)c1cccc(C)c1S(=O)(=O)NC(=O)Nc1nc(OCC(F)(F)F)nc(N(C)C)n1 | inactive
8 | C#CCOC(=O)[C@@H](C)Oc1ccc(Oc2ncc(Cl)cc2F)cc1 | inactive
9 | CCCCC(CC)COC(=O)c1ccccc1C(=O)O (stereo unspecified) | inactive
10 | CCCCOC(=O)C(C)Oc1ccc(Oc2ccc(C(F)(F)F)cn2)cc1 (stereo unspecified) | inactive
11 | CCCOC(=O)c1ccc(C(=O)OCCC)nc1 | inactive
12 | S=C([S-])NCCNC(=S)[S-].[Mn+2] | inactive
13 | S=C(S)NCCNC(=S)S.[Mn+2].[S-]C([S-])=NCCN=C([S-])[S-].[Zn+2] | inactive
14 | CCOC(=O)[C@H](C)Oc1ccc(Oc2nc3ccc(Cl)cc3o2)cc1 | inactive
15 | O=C(Nc1ccc([N+](=O)[O-])cc1Cl)c1cc(Cl)ccc1O | inactive
16 | CCCN(CCC)c1c([N+](=O)[O-])cc(C(F)(F)F)c(N)c1[N+](=O)[O-] | inactive
17 | CCSC(=O)N(CC(C)C)CC(C)C | inactive
18 | CCCN(CCC)C(=O)SCC | inactive
19 | CCC(O)=C1C(=O)CC(C(=O)O)CC1=O (stereo unspecified) | inactive
20 | COc1nc(C)nc(NC(=O)NS(=O)(=O)c2ccccc2OCCCl)n1 | inactive
21 | COC(=O)c1ccccc1S(=O)(=O)NC(=O)Nc1nc(OC(F)F)cc(OC(F)F)n1 | inactive
22 | CCOC(=O)C(C)Oc1ccc(Oc2nc3ccc(Cl)cc3o2)cc1 (stereo unspecified) | inactive
23 | CCOC(=O)NCCOc1ccc(Oc2ccccc2)cc1 | inactive
24 | C=CCOC(Cn1ccnc1)c1ccc(Cl)cc1Cl (stereo unspecified) | inactive
25 | c1ccc(Nc2ccccc2)cc1 | inactive
26 | CCC(C)OC(=O)N1CCCCC1CCO (stereo unspecified) | inactive

Reference: PubChem BioAssay (EPA / NIEHS)
